For one sequence, binding signal results are on record in publication PMC7862700, “An all-to-all approach to the identification of sequence-specific readers for epigenetic DNA modifications on cytosine”.

Assay in all cases: DAPPL (digital affinity profiling via proximity ligation, sequencing); 10 mM Tris-HCl pH 7.5, 50 mM NaCl, 1 mM DTT, 4% glycerol, room temperature, 30 min; GST-TFs on glutathione beads, 16-mer random dsDNA library, 0.1% formaldehyde crosslink after washing; high values mean tight binding
The target in one experiment is T1, FLI1 (Homo sapiens, UniProt Q01543 1-452).
T1 sequence: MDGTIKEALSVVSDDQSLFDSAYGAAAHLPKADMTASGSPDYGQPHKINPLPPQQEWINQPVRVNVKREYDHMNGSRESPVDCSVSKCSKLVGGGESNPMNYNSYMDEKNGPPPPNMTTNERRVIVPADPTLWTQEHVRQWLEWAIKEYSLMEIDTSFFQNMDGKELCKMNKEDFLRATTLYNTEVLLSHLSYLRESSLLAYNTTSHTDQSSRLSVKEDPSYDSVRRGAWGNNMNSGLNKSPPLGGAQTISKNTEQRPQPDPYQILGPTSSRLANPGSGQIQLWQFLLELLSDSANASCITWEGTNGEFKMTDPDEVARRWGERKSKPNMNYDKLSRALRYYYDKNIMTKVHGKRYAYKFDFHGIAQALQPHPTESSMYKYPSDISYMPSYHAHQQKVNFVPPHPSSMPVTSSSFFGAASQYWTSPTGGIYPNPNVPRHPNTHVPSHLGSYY
The note with it: protein: recombinant; tags: N-terminal GST; dsDNA, one strand shown. Summed up: (§1)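 The binding signal reported is, for every hexamer, its read frequency for a factor over its read frequency for the tag-only sample. Reads came from pools of yeast-expressed, GST-fused human transcription factors on glutathione beads, barcoded with DNA and mixed with that sample, which were incubated with 200 nmole of a random double-stranded 16-mer DNA library in Tris/NaCl/DTT/glycerol buffer at room temperature for 30 min. After washing, the pools were crosslinked with 0.1% formaldehyde, proximity-ligated with BsaI/T4 ligase for 1 h at 37 °C, PCR-amplified and sequenced on an Illumina NextSeq500.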

Another experiment has as its target T2, ELK1 (Homo sapiens, UniProt P19419 1-428).
T2 sequence: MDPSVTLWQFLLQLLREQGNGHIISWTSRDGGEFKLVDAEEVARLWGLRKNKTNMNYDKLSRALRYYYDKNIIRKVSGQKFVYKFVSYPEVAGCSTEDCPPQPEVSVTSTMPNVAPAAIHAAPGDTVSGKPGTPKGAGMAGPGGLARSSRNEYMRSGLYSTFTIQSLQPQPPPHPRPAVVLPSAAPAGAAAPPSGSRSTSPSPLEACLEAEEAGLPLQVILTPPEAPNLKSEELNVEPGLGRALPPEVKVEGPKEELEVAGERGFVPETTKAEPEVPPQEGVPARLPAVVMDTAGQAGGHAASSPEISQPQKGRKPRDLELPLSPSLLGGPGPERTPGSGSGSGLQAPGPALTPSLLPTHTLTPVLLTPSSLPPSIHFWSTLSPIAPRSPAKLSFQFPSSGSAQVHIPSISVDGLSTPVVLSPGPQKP
The settings on record: protein: recombinant; tags: N-terminal GST; dsDNA, one strand shown. Summed up: as §1

The next experiment has as its target T3, GABPA (Homo sapiens, UniProt Q06546 1-454).
T3 sequence: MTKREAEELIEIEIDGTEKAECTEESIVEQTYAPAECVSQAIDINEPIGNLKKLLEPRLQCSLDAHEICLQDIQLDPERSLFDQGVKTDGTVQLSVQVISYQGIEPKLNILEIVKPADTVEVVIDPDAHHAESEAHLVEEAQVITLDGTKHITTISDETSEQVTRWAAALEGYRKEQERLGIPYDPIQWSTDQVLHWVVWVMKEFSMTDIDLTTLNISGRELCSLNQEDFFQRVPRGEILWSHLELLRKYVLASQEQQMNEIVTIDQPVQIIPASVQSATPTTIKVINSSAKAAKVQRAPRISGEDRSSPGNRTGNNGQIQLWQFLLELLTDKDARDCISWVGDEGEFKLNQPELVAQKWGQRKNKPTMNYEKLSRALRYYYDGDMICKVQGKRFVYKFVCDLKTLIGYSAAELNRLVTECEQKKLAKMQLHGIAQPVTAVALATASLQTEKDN
The note with it: protein: recombinant; tags: N-terminal GST; dsDNA, one strand shown. Summed up:
as §1

Another experiment addresses T4, ERG (Homo sapiens, UniProt P11308 1-479).
T4 sequence: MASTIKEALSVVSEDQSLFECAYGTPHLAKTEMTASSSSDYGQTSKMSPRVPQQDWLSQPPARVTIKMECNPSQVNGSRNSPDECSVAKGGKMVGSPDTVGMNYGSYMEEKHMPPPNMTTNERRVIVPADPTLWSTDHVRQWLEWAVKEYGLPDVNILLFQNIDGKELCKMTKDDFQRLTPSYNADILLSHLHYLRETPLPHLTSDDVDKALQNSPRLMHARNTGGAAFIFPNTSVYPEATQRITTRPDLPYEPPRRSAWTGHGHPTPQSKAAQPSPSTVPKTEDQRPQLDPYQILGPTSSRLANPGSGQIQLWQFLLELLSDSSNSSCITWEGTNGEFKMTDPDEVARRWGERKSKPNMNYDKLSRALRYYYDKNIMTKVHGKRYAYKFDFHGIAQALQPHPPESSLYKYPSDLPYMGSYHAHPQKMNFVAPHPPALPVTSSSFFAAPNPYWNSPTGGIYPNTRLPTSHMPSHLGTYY
The note with it: protein: recombinant; tags: N-terminal GST; dsDNA, one strand shown. In a few lines: as §1

For the next experiment, the target named is ELF1 (Homo sapiens, UniProt P32519 1-619). The note with it: protein: recombinant; tags: N-terminal GST; dsDNA, one strand shown. In a few lines:
as §1

A further experiment concerns the target T5, EHF (Homo sapiens, UniProt Q9NZC4 1-300).
T5 sequence: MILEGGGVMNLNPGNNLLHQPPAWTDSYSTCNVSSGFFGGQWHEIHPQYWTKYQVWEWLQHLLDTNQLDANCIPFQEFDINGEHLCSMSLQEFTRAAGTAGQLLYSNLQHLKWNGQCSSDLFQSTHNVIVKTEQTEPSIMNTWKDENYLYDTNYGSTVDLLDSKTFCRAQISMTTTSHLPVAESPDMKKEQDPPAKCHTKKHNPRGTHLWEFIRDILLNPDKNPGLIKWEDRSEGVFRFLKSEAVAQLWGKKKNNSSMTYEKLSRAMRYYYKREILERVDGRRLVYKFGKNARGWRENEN
The note with it: protein: recombinant; tags: N-terminal GST; dsDNA, one strand shown. In a few lines:
as §1

In a further experiment the target is SPI1 (Homo sapiens, UniProt P17947 1-270). The settings on record: protein: recombinant; tags: N-terminal GST; dsDNA, one strand shown. Summed up:
as §1

Another experiment concerns the target SPIB (Homo sapiens, UniProt Q01892 1-262). The settings on record: protein: recombinant; tags: N-terminal GST; dsDNA, one strand shown. In a few lines: as §1
Another experiment deals with T6, ELK3 (Homo sapiens, UniProt P41970 1-407).
T6 sequence: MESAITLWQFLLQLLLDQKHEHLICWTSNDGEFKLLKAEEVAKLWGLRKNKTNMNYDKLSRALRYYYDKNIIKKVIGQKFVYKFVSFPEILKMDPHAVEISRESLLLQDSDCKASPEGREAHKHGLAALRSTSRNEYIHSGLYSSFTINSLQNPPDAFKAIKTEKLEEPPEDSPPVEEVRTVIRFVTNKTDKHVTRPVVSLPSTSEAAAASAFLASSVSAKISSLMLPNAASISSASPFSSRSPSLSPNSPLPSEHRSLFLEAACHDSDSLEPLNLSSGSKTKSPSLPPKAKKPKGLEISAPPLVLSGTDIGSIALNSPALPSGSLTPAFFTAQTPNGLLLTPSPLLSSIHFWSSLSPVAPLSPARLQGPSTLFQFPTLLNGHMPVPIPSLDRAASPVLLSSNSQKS
The note with it: protein: recombinant; tags: N-terminal GST; dsDNA, one strand shown. In a few lines: as §1

A further experiment has as its target T7, FEV (Homo sapiens, UniProt Q99581 1-238).
T7 sequence: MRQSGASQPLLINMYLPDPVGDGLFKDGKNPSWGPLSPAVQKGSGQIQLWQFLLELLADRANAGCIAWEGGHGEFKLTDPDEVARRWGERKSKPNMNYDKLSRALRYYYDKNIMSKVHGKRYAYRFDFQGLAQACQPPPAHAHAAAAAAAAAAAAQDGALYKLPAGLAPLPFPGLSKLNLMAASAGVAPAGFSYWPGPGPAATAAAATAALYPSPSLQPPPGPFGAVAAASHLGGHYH
The settings on record: protein: recombinant; tags: N-terminal GST; dsDNA, one strand shown. In a few lines:
as §1

In another experiment the target is ETV5 (Homo sapiens, UniProt P41161 1-510). The settings on record: protein: recombinant; tags: N-terminal GST; dsDNA, one strand shown. Summed up:
as §1

The target of a further experiment is HSF1 (Homo sapiens, UniProt Q00613 1-529). The note with it: protein: recombinant; tags: N-terminal GST; chain copies: 3; dsDNA, one strand shown. In a few lines: as §1
Chain of HSF1 (Q00613 whole entry): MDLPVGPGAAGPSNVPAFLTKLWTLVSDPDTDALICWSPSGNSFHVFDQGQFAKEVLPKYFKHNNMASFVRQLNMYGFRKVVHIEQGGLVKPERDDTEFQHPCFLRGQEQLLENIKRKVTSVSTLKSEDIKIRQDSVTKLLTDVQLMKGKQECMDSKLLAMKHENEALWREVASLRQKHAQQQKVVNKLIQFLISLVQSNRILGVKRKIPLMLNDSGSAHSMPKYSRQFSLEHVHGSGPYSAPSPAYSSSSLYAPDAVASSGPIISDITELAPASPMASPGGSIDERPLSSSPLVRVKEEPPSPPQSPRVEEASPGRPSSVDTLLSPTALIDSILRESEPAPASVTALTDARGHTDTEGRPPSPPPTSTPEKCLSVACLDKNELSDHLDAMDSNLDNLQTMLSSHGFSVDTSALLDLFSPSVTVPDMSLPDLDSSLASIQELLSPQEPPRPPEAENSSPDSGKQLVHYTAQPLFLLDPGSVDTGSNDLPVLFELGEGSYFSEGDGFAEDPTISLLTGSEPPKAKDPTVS
Another experiment has as its target T8, SPIC (Homo sapiens, UniProt Q8N5J4 1-248).
T8 sequence: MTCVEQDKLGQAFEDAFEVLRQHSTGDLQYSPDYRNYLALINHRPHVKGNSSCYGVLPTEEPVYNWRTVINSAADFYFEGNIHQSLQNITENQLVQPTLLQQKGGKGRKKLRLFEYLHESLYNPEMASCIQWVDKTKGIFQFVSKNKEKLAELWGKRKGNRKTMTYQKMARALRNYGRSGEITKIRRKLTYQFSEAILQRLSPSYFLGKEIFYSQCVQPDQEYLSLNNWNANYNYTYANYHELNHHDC
The settings on record: protein: recombinant; tags: N-terminal GST; dsDNA, one strand shown. Summed up:
as §1

The target of a further experiment is ELF4 (Homo sapiens, UniProt Q99607 1-663). The note with it: protein: recombinant; tags: N-terminal GST; dsDNA, one strand shown. In a few lines: as §1
Chain of ELF4 (Q99607 whole entry): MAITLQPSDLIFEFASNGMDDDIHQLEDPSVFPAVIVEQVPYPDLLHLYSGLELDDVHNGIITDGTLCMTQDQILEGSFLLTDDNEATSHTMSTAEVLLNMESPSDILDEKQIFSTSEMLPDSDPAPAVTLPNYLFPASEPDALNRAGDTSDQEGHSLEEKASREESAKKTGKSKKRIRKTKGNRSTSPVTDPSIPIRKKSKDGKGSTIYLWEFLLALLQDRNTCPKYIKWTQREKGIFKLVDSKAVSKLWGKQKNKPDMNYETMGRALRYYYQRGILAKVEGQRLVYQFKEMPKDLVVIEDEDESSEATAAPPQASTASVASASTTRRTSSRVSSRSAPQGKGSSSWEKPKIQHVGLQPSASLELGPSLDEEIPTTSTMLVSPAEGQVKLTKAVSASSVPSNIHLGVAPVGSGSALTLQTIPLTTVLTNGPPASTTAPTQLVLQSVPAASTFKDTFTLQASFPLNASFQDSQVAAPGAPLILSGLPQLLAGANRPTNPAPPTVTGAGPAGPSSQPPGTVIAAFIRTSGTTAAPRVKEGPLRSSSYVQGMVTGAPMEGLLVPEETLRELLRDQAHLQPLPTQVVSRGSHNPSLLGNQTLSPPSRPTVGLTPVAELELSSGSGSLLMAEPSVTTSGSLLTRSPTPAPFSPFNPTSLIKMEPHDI
For a further experiment, the target named is T9, ELK4 (Homo sapiens, UniProt P28324-2 1-405).
T9 sequence: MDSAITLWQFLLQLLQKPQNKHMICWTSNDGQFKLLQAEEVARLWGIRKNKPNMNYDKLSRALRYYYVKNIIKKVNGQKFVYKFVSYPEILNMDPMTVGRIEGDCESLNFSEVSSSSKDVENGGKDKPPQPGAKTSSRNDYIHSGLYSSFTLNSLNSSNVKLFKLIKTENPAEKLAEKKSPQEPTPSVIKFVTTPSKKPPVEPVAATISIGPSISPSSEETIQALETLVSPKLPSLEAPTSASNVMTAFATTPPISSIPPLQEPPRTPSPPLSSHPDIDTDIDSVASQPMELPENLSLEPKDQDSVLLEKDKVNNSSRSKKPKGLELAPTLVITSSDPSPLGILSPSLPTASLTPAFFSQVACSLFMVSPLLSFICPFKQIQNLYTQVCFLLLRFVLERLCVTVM
The note with it: protein: recombinant; tags: N-terminal GST; dsDNA, one strand shown. Summed up:
as §1

The target of a further experiment is T10, ETV2 (Homo sapiens, UniProt O00321 1-342).
T10 sequence: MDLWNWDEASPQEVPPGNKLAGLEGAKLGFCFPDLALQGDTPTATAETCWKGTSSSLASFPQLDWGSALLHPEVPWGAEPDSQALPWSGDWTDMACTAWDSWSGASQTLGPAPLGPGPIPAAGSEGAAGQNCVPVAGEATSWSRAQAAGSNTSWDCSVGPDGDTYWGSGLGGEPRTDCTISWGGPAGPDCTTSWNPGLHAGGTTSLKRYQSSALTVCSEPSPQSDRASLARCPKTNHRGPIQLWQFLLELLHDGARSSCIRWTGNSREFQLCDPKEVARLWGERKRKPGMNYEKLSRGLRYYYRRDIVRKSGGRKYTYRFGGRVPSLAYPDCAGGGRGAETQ
The note with it: protein: recombinant; tags: N-terminal GST; dsDNA, one strand shown. Summed up:
as §1

The target of another experiment is T11, ELF3 (Homo sapiens, UniProt P78545 1-371).
T11 sequence: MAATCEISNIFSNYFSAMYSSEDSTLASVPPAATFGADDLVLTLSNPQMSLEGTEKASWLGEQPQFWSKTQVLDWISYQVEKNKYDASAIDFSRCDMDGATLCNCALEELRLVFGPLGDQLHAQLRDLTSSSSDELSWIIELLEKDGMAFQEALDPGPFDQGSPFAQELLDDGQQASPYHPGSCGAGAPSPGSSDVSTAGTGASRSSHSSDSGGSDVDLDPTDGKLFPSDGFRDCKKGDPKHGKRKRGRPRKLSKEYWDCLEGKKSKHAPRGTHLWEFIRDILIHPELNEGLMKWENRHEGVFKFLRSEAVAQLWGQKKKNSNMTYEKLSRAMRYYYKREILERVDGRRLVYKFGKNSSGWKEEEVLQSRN
The note with it: protein: recombinant; tags: N-terminal GST; dsDNA, one strand shown. Summed up: as §1

For a further experiment, the target named is CRX (Homo sapiens, UniProt O43186 1-299). The note with it: protein: recombinant; tags: N-terminal GST; dsDNA, one strand shown. Summed up:
as §1

The next experiment deals with ETV1 (Homo sapiens, UniProt P50549 1-477). The settings on record: protein: recombinant; tags: N-terminal GST; dsDNA, one strand shown. In a few lines:
as §1

Chain of ELF1 (P32519 whole entry): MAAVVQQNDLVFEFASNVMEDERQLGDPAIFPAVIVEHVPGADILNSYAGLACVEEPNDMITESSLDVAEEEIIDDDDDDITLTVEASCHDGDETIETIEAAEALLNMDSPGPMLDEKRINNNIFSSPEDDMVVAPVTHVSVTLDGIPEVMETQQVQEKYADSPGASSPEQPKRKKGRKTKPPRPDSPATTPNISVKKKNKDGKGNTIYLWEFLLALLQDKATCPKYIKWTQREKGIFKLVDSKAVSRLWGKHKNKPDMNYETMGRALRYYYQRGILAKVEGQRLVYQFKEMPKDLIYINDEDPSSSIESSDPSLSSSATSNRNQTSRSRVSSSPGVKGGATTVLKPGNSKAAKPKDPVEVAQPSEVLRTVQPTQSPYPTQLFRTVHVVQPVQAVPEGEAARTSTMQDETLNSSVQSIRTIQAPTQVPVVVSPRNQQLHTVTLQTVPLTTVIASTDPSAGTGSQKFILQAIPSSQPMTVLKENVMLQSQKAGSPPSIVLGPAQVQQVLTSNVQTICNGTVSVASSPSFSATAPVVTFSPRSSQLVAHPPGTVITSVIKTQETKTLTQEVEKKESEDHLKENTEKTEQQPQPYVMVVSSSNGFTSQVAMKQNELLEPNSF
Chain of ETV1 (P50549 whole entry): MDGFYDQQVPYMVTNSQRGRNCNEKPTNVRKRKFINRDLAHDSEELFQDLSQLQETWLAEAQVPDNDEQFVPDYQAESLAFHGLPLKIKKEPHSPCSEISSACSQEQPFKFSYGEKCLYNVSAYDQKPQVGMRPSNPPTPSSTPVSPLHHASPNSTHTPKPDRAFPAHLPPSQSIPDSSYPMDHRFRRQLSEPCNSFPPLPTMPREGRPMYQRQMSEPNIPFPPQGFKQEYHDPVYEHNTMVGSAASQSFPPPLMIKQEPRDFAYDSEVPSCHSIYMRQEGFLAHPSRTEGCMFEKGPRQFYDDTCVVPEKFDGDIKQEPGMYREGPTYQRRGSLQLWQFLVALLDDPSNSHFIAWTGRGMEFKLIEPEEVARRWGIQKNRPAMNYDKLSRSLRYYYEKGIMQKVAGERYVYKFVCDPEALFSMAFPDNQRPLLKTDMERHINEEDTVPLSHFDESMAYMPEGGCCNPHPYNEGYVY
Chain of ETV5 (P41161 whole entry): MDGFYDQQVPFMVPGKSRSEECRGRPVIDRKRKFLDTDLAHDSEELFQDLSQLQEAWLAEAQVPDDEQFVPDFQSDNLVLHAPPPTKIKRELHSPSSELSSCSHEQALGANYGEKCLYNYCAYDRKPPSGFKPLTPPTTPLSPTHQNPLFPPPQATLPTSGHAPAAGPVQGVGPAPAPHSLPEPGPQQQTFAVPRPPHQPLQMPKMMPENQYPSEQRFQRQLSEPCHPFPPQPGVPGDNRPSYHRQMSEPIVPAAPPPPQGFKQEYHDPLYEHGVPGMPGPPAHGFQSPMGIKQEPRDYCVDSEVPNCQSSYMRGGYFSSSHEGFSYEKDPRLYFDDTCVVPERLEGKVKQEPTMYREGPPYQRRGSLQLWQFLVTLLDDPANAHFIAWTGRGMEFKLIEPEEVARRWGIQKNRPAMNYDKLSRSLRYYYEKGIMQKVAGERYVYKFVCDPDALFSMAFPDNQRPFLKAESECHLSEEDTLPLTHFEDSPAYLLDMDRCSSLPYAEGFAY
Chain of SPIB (Q01892 whole entry): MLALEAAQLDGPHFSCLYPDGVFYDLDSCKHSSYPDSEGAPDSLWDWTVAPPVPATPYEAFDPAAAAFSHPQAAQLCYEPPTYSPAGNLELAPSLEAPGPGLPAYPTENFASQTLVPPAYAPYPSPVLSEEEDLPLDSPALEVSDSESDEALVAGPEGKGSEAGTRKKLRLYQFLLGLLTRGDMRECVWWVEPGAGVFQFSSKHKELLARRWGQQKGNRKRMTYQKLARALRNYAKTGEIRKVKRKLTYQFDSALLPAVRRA
Chain of CRX (O43186 whole entry): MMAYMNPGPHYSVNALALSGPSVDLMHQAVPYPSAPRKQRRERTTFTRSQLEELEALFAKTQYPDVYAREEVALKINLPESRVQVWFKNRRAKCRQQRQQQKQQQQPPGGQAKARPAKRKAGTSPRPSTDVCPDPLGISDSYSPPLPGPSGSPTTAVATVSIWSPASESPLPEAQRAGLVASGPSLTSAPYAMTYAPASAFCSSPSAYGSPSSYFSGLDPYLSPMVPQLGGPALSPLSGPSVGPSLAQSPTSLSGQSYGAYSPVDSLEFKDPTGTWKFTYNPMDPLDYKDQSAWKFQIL

For the sequence GCTTAT, the binding signal is 1.33 fold enrichment (6-mer frequency, TF over GST control) with FLI1; 1.21 fold enrichment (6-mer frequency, TF over GST control) in the experiment with ELK1; 1.28 fold enrichment (6-mer frequency, TF over GST control) with GABPA; 1.18 fold enrichment (6-mer frequency, TF over GST control) in the experiment with ERG; 1.28 fold enrichment (6-mer frequency, TF over GST control) with ELF1; 1.12 fold enrichment (6-mer frequency, TF over GST control) in the experiment with EHF. Moreover, the binding signal with SPI1 is 1.3 fold enrichment (6-mer frequency, TF over GST control); with SPIB, 1.31 fold enrichment (6-mer frequency, TF over GST control); with ELK3 it was 1.16 fold enrichment (6-mer frequency, TF over GST control); with FEV, 1.21 fold enrichment (6-mer frequency, TF over GST control); with ETV5 it was 1.23 fold enrichment (6-mer frequency, TF over GST control); in the experiment with HSF1, 1.89 fold enrichment (6-mer frequency, TF over GST control). For the same sequence, the binding signal with SPIC is 1.42 fold enrichment (6-mer frequency, TF over GST control); in the experiment with ELF4, 1.23 fold enrichment (6-mer frequency, TF over GST control); with ELK4, 1.28 fold enrichment (6-mer frequency, TF over GST control); with ETV2 it was 1.11 fold enrichment (6-mer frequency, TF over GST control); in the experiment with ELF3 it was 1.29 fold enrichment (6-mer frequency, TF over GST control); with CRX it was 2.89 fold enrichment (6-mer frequency, TF over GST control). Further, in the experiment with ETV1, the binding signal was 1.35 fold enrichment (6-mer frequency, TF over GST control).
